Sampled rows, rich in hits. Any-hit rate of the full collection: about 21%.
Pf growth 96h: P. falciparum growth inhibition at 96 hour, primary screen for plastid delayed-death inhibitors. P. falciparum luciferase reporter growth, 96 h. hit rate 6.9% among 320,000. Potency, µM (series often up to 28.7 µM), inactives show at the top dose activity change, negative = inhibition, usual class: inhibitors. AID 504834; further: potency means the concentration at half of the fitted maximal effect; on the % scale 0 is the no-effect control and ±100 the full control effect
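P. falciparum expressing integrated firefly luciferase, in erythrocytes at 2% hematocrit, 0.05% parasitemia, incubated with compounds 96 h at 37 C, 5% CO2. Growth inhibition read as loss of luminescence; two-generation exposure targets delayed-death apicoplast inhibitors.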
Pf growth 48h: P. falciparum growth inhibition at 48 hours (one generation); P. falciparum luciferase growth in erythrocytes, 48 h; Potency, µM (titrated, usually from 28.7 µM), without a hit: at the highest dose activity change, negative = inhibition, hits mostly inhibitors; hit rate 5.9% among 310,000; AID 504832; further: potency means the concentration at half of the fitted maximal effect; on the % scale 0 is the no-effect control and ±100 the full control effect
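Luminescence readout; reporter = integrated firefly luciferase in P. falciparum. RBC culture at 2% hematocrit, 0.1% parasitemia final, 37 C/5% CO2; decreased signal taken as growth inhibition.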
Sm TGR inh: inhibitors of Schistosoma mansoni thioredoxin glutathione reductase; Q962Y6; purified TGR, DTNB reduction, TNB absorbance 405 nm; Potency, µM (highest dose often 114 µM), for inactives: at the top dose activity change, negative = inhibition, actives largely listed as inhibitors; hit rate 3% among 360,000; AID 485364; further: potency means the concentration at half of the fitted maximal effect; on the % scale 0 is the no-effect control and ±100 the full control effect; nearly all actives have a fitted effect of over 60% in size
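First, TGR (20 nM dispensed) and NADPH were mixed with compound. Second, a 15 min room-temperature incubation followed. Third, further NADPH and then DTNB were added to start the reaction. Finally, TNB absorbance was monitored kinetically.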
CHX counter: counter-screen hit for Shiga toxin inhibitors, cycloheximide. hit rate 12% among 300,000. max response, %. cell reporter, cycloheximide protein synthesis inhibition counterscreen. AID 2314; in the data active means max response mostly above about 13%, no sharp cut-off; inactive means mostly below about 14%; further: read at 38.3 µM for the half of the compounds with a filed dose; 0% is about no effect
NS1 inh: influenza NS1 inhibition; Potency, µM (top dose mostly 46.1 µM), without a hit: top-dose activity, positive = more growth; hit rate 0.4% among 270,000; calls by dose curve; further: potency means the concentration at half of the fitted maximal effect; actives are rising curves; nearly all actives have a fitted effect of over 50% in size
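Compounds were scored for reversing the slow growth caused by influenza A NS1 in S. cerevisiae, measured by optical density at 600 nm. Assay medium contained 2% galactose at pH 6.0; NS1-free yeast of the same strain were the positive control.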
Shiga inhibitor: inhibitors of Shiga toxin in Vero cells | Vero cells, Shiga toxin protein synthesis inhibition reporter | inhibition, % at 38.7 µM | hit rate 9.2% among 290,000 | AID 2315; in the data active means inhibition mostly above about 28%, no sharp cut-off; inactive means mostly below about 43%; further: 0% is about no effect
The depositor's hits bear a star; ? = inconclusive; nt = no result shown; ! = not confirmed by another sample; [ ] = another dose, or the depositor's remark. Unless noted, the call rests on the fitted dose curve; in most records, active means well fitted curve in the direction sought with a large enough effect; inconclusive means small, poorly fitted or top-dose-only effect, or another doubt; inactive means no such curve, though single readings can be large; an effect the other way counts as inactive or inconclusive.

SMILES	Pf growth 96h	Pf growth 48h	Sm TGR inh	CHX counter	NS1 inh	Shiga inhibitor
N=C1CCC[C@@H]1C(=S)SCCC(N)=O	nt	nt	nt	nt	2%	nt
C=CCOc1c(Br)cc(CNc2ccc(NC(=O)CCC)cc2)cc1OCC	61%	50%	-15%	3	-26%	12
O=C(NCc1ccncc1)C(=O)N/N=C/c1ccccc1OCc1ccccc1	8%	-12%	0%	27	nt	25
Cc1cc(C)c(S(=O)(=O)Nc2ccc(O)cc2)cc1C	11%	-21%	-29%	-3	-1%	-13
CCCCn1c(=N)c(C(=O)NC2CCCCC2)cc2c(=O)n3cccc(C)c3nc21	nt	nt	3%	nt	nt	nt
Cc1ccc(-c2c(C(=O)N/N=C/c3cccc(Cl)c3)nnn2-c2nonc2N)cc1	?	0.052µM*	9%	-3	25%	-9
COc1ccc(C(C)=O)cc1COC(=O)CNC(=O)c1ccc(Cl)cc1	0%	20%	3.2µM*	4	-3%	-4
CNC(=O)C1CCN(S(=O)(=O)c2c(C)noc2/C=C/c2cccc(OC)c2)CC1	35%	?	-23%	10	11%	4
COc1cc(/C=N/NC(=O)c2ccc(=O)[nH]n2)ccc1O	?	-10%	-2%	-1	1%	10
O=C(c1ccccc1Cl)N1N=C(c2ccc(Br)cc2)CC1c1nc2ccccc2[nH]1 (stereo not drawn)	52%	3%	-9%	17*	-81%	28
CS(=O)(=O)c1ccc(C(=O)OCC(=O)NC2CCS(=O)(=O)C2)cc1[N+](=O)[O-] (stereo not drawn)	-8%	0%	nt	-4	6%	12
c1ccc(Cn2nnnc2C(c2cccs2)N2CCSCC2)cc1 (stereo not drawn)	?	?	-15%	1	-9%	-4
O=c1c2ccccc2c(-c2ccccc2)nn1Cc1c(Cl)cccc1Cl	?	?	6%	-2	3%	-6
COC(=O)c1ccccc1NC(=O)Nc1ccc(C(=O)N2CCCC2)cc1	?	21%	-1%	2	-14%	-7
O=C(NCCN1CCOCC1)c1sc2ccccc2c1Cl	?	35%	4%	23*	-8%	66
O=C(CN1C(=O)CC(c2ccco2)Sc2ccccc21)Nc1ccccc1F (stereo not drawn)	?	?	25µM*	-2	-117%	14
O=C(N/N=C/c1ccc([N+](=O)[O-])cc1)c1cc(-c2ccc3c(c2)OCO3)n[nH]1	17%	0%	-2%	-2	0%	9
Cc1cc(C)cc(NC(=O)C(c2ccccc2)N2CCN(CC(=O)NC3CC3)CC2)c1 (stereo not drawn)	9.3µM*	5.2µM*	-20%	nt	nt	nt
COc1cccc(-c2ncc3ccccc3c2COC(=O)c2ccc(C(F)(F)F)cc2)c1	2.9µM*	?	1%	nt	nt	nt
Cc1cccc(OC(C)C(=O)Nc2ccc(N3CCCCC3)cc2)c1 (stereo not drawn)	14%	-14%	-9%	nt	nt	nt
Nc1n[nH]c(N)c1N=Nc1cccc(F)c1	-14%	14%	4%	16	10%	34*
COc1ccc2oc(=O)c(C(=O)NCc3ccco3)cc2c1	13%	15%	nt	25*	-7%	85*
O=C(Nc1ccc(N2CCN(C(=O)c3cccs3)CC2)c(Cl)c1)c1ccco1	?	nt	1%	8	-14%	4
CC(=O)N1CCN(c2ccc(NC(=O)c3ccccc3C)cc2)CC1	-4%	30%	-26%	10*	7%	4
O=C(Nc1cccc2nsnc12)c1ccc(-c2ccc(Br)cc2)o1	22%	39%	35µM*	9	4%	25
SMILES	Pf growth 96h	Pf growth 48h	Sm TGR inh	CHX counter	NS1 inh	Shiga inhibitor
Cc1ccc(NC(=O)C(c2ccccc2)N2CCN(CC(=O)NC3CC3)CC2)cc1 (stereo not drawn)	?	13µM*	1%	nt	nt	nt
Cc1ccc(C)c(CSCc2nc3ccccc3[nH]2)c1	?	?	1%	4	-44%	-1
COc1ccc(C(=O)NCCCOc2cccnc2)cc1OC1CCN(C(C)=O)CC1	41%	-13%	-28%	5	0%	-5
c1ccc(NCc2ccncc2)cc1	?	49%	2%	1	7%	3
CC(=O)N(C)Cc1ccc(C(=O)CCl)cc1	-34%	11%	11µM*	26*	nt	42
Cc1cc(NC(=O)c2cc(-c3ccc(Cl)cc3)on2)nn1Cc1ccc(Cl)cc1	nt	nt	-5%	nt	nt	nt
CCOc1ncccc1C(=O)OCc1ccc(C(=O)OC)cc1	99%	61%	0%	81*	-29%	98*
CCCCN(CCCNC(=O)CN1N=C(c2ccccc2)CCC1=O)c1ccccc1	nt	nt	13%	nt	nt	nt
CCOc1cc2c3c(c1)C1(C(=O)N3C(C)(C)CC2C)C(C#N)=C(N)N2C(=C1C#N)Nc1ccccc12 (stereo not drawn)	?	3.3µM*	-2%	-3	?	19
CC1=NN(c2nc(-c3ccc(C)cc3)cs2)C(=O)C1N=Nc1ccc(C(N)=O)cc1 (stereo not drawn)	-1%	5%	-3%	15*	nt	30
COc1cc(O)c(C(CC(=O)N2CCCCC2)c2cc(OC)c(OC)c(OC)c2)c(OC)c1 (stereo not drawn)	?	-19%	-2%	47*!	-4%	81*!
Cc1ccc(CC(=O)O/N=C(\N)Cc2ccc([N+](=O)[O-])cc2)cc1	-19%	4%	0%	-3	-12%	-9
Cc1ccc(C)c(NC(=O)CCS(=O)(=O)c2cccc3nsnc23)c1	nt	nt	-5%	nt	nt	nt
Cc1nn(-c2cc(N3CCCC3)ccc2[N+](=O)[O-])c(=O)c2ccccc12	?	nt	1%	-2	16%	-5
CCCCCCC(=O)N1CCC(c2nc3c(nnn3Cc3ccccc3Cl)c(=O)[nH]2)CC1	?	13µM*	9%	2	-25%	-8
Cc1ccc(-n2ncc3c(NCc4cccnc4)ncnc32)c(C)c1	?	?	-1%	0	23%	8
CC1CCc2nc(NC(=O)Nc3ccc4c(c3)OCO4)sc2C1 (stereo not drawn)	?	60%	-12%	45*	4%	91*
Cc1ccc(CNC(=O)c2cc3c(=O)n4ccccc4nc3n(CC3CCCO3)c2=N)cc1 (stereo not drawn)	?	2.6µM*	-12%	-4	-3%	-6
Cc1nn(-c2ccccc2)c(Cl)c1/C=N/Nc1nncc(=O)[nH]1	-8%	7%	3%	12*	-2%	43
COCC(C)NC(=O)C1=CC(c2ccc3c(c2)OCO3)=NS(=O)(=O)N1C (stereo not drawn)	nt	nt	-17%	nt	nt	nt
O=C(NCc1ccccc1)c1cc2ccc(O)cc2oc1=O	-10%	38%	-10%	21*	-77%	42*
